Results filed as inconclusive are left out. Calls of active or inactive are those of the source. Calls follow the shape of the dose curve; as a rule, active = well fitted inhibition curve with a large enough effect in the polarisation, with a control signal flat (not every such curve was filed as active); inconclusive = small, poorly fitted or top-dose-only effect, or effect the other way, or a change in a side signal; inactive = no such curve, though single readings can be large or run the other way; the % refers to the polarisation.
biological target: Menin (Homo sapiens) (UniProt O00255); experiment: Confirmation of Inhibitors Targeting the Menin-MLL Interaction in MLL Related Leukemias: Competition With Fluorescein Labeled MLL-derived Peptide; details: Fluorescence polarization, fluorescein-MLL peptide displacement from menin; series mostly up to 100 µM
Sequence (O00255 whole entry, looked up): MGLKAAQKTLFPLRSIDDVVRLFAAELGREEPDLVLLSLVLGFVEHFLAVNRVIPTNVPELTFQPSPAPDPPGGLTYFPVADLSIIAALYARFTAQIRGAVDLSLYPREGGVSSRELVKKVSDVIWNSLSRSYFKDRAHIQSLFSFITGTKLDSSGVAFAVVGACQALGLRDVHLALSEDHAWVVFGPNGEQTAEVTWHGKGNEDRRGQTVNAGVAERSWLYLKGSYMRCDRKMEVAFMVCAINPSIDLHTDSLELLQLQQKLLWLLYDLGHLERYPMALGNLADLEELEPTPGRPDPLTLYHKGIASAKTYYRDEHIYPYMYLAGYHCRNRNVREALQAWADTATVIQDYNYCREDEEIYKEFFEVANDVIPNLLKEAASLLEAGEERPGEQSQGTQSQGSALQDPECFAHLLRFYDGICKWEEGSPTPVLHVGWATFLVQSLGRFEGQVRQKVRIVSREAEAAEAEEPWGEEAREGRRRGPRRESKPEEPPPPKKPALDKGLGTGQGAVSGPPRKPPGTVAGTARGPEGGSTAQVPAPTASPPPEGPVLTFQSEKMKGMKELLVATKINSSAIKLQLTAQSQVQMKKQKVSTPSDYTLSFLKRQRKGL
Source text: qHTS Assay for Inhibitors Targeting the Menin-MLL Interaction in MLL Related Leukemias
NIH Chemical Genomics Center [NCGC]
NIH Molecular Libraries Probe Centers Network [MLPCN]
Assay Submitter (PI): Jolanta Grembecka, Tomasz Cierpicki, University of Virginia
Translocations of the MLL (Mixed Lineage Leukemia) gene are frequently found in human leukemias affecting both children and adults. Fusion of MLL to one of more than 60 genes results in generation of oncogenic proteins upregulating Hox genes, which are vital to blood cell development. Patients harboring fusion of the MLL gene suffer from aggressive leukemias and respond poorly to available therapies. All of the oncogenic fusion proteins have a preserved N-terminal fragment of MLL that has been identified to interact with menin. It has been recently discovered that association with menin is critical to the leukemogenic activity of the MLL fusion oncoproteins. Selective targeting of the menin-MLL interaction could provide an attractive therapeutic approach to develop novel drugs for MLL-related leukemias. Small molecules blocking the menin-MLL interaction should reverse the oncogenic potential of MLL fusion proteins.
We have developed and optimized a fluorescence polarization-based assay for the identification of Menin-MLL inhibitors. The assay was run employing two different MLL-derived peptides. The present assay uses a 12 amino acid peptide labeled with fluorescein at its N-terminus. This peptide consists of the menin high affinity binding motif from MLL and is potently bound by menin. Another peptide with a mutated sequence, labeled with Texas Red, was used in parallel as a less stringent screen for inhibitors.
The present assay was run to confirm the activity of hits from the primary screen.
The Menin protein, the MLL-wild type (w.t.) derived peptide (N-terminal 12 amino acids), the MLL-derived peptide labeled with Texas Red and the MLL-w.t. peptide labeled with Fluorescein were kindly supplied by laboratory of Dr. Jolanta Grembecka, University of Virginia. All protein and peptide solutions were stored in single use aliquots at -80C. The Eu3+ Cyrptate-conjugated mouse monoclonal antibody anti-6 Histidine (Eu3+-AB) and the Streptavidin-XL665 conjugate (XL665) were purchased from Cisbio International (Bedford, MA). All antibody and XL665 conjugate solution stocks were stored in single use aliquots at -20C. The Buffer components for all assays were purchased from Sigma-Aldrich (St. Louis, MO) and Invitrogen (Carlsbad, CA).
1. FP reaction buffer: 50 mM Tris-HCl pH 7.5, 50 mM NaCl, 1mM DTT.
Before use, 0.05% BSA is added.
2. Menin protein, MLL-w.t. labeled with fluorescein, MLL-mutant peptide labeled with texas red.
Stored in singe use aliquots at -80C.
3. MLL-w.t. unlabeled peptide as positive control: 10 uM final in FP buffer.
1. Prepare Menin at 200 nM, MLL-w.t.-fluorescein at 25 nM, and MLL-mutant-texas red at 50 nM mixture in FP buffer.
2. Prepare Menin at 200 nM, MLL-w.t.-fluorescein at 25 nM, MLL-mutant-texas red at 50 nM, and 10 uM MLL-w.t. unlabeled mixture in FP buffer.
3. Prepare MLL-w.t.-fluorescein at 25 nM and MLL-mutant-texas red at 50 nM mixture in FP buffer.
3. Dispense 4 ul per well of reagent in step 1 in columns 2, 4 - 48 in a black 1536 well plate, dispense 4 ul per well of reagents from steps 2 and 3 in columns 1 and 3 respectively. Incubate plate at ambient for 15 minutes.
4. Transfer 23 nl per well of compound to plate and incubate at ambient for 1 hr.
5. Read fluorescence polarization for each label using the PerkinElmer Envision.
Envision protocol for fluorescein: FITC FP Dual Enh Mirror, Excitation filter 480, Emission filter (1) P-pol 535, Emission filter (2) S-pol 535
Envision protocol for texas red: FP Dual Enh Mirror, Excitation filter 555, Emission filter (1) P-pol 632, Emission filter (2) S-pol 632

outcome, inactive:
NS(=O)(=O)c1ccc(NC(=O)c2ccc(S(=O)(=O)N3CCc4ccccc43)cc2)cc1
CCOC(=O)N1CCN(CCC(=O)c2ccc(Br)cc2)CC1
Fc1ccccc1C1c2cccn2CCN1C(=S)Nc1ccc(Br)cc1 (stereo not given)
CCN1C(=O)c2ccccc2S(=O)(=O)c2ccc(C(=O)NCCCN(CC(C)C)CC(C)C)cc21
O=c1cc(O)c2ccccc2n1Cc1ccccc1F
O=[N+]([O-])c1ccc(S(=O)(=O)c2ccccc2)nc1
CCc1ccc2c(c1)C(NC(C)=O)C(=O)N2CCN1CCOCC1 (stereo not given)
O=C(CCn1nc(-c2ccccc2)ccc1=O)N1CCN(c2ccccn2)CC1
O=C(c1cc2c(=O)n3ccccc3nc2s1)N1CCOCC1
COc1ccccc1N(CC1CO1)S(=O)(=O)c1ccccc1 (stereo not given)
O=C(Nc1nnc(SCc2ccc(F)cc2)s1)c1ccc2c(c1)C(=O)N(c1ccccc1Cl)C2=O
COc1ccccc1NS(=O)(=O)c1cc(NC(=O)Nc2cccc(C)c2)ccc1N1CCCCC1
Cc1ccc(NC(=O)CN2C(=O)S/C(=C\c3ccc(C(=O)O)cc3)C2=O)cc1
N#Cc1ccc(Cl)cc1NC(=O)CNCc1cccs1
c1ccc2c(c1)nc(N1CCOCC1)c1c3ccccc3[nH]c21
COc1cccc(NC(=O)N2CCCc3ccccc32)c1
Cc1cc2nc(-c3ccc(SCC(=O)Nc4ccc5c(c4)OCCO5)nc3)[nH]c2cc1C
COc1ccc(-c2csc(NC(=S)NC(=O)/C=C/c3ccc(C(C)C)cc3)n2)cc1OC
CCCCC(=O)NC(=S)Nc1nnn(CCC)n1
Cc1cc(N2CCOCC2)nc2ccc(Cl)cc12
O=C(C1=C(O)C(=O)N(CCN2CCOCC2)C1c1cccc(Br)c1)c1cccs1 (stereo not given)
O=C(CCC1CCCCC1)NCCN1C2=NC[C@H](Cc3ccc(O)cc3)N2C[C@H]1Cc1ccc(O)cc1
CCCc1nc2c(=O)[nH]c3ccccc3c2o1
O=C(O)c1ccccc1NS(=O)(=O)c1cccc(-n2sc3ccccc3c2=O)c1
C=CCN(CC=C)S(=O)(=O)c1ccc(NC(=S)NC(=O)/C=C/c2cccc3ccccc23)cc1
CCCNC(=O)c1ccc2c(=O)c(O)c(C)[nH]c2c1
COc1ccc(-c2cc(=O)c3c(O)cc(O)c(-c4cc(-c5cc(=O)c6c(O)cc(OC)cc6o5)ccc4OC)c3o2)cc1
COc1ccc(N(CC(=O)NC2CC3CCC2C3)S(=O)(=O)c2ccc(C)cc2)cc1OC (stereo not given)
CCOC(=O)c1sc(NC(=O)Nc2ccc(Cl)cc2)nc1C
CC(=O)N1CCCc2cc(S(=O)(=O)N3CCCC(C(=O)N4CCN(c5ccccc5)CC4)C3)ccc21 (stereo not given)
COc1ccc(Cn2nnnc2C(c2ccccc2)N2CCN(C3CCCC3)CC2)cc1 (stereo not given)
CCOc1ccc(C2Nc3ccc4ccccc4c3-c3c2c(=O)oc2ccccc32)cc1 (stereo not given)
COc1ccccc1CNCC(=O)Nc1ccc(C#N)cc1
COc1ccc(CC(=O)Nc2ccc(-c3nnc(-c4ccccc4)o3)cc2)cc1
CCn1ncc(C(=O)Nc2cc(C)on2)c1C
CN(C)/C=C(/C(=O)c1ccc(Cl)cc1)S(=O)(=O)c1ccc(Cl)cc1
COc1ccc(-c2cc(-c3ccc(C)cc3)n[nH]2)c(O)c1
Cc1cc(C)c2c(=O)cc(C(=O)NCc3ccccc3)oc2c1
Cc1cnc(NC(=O)C2C(=O)c3ccccc3S(=O)(=O)N2C)s1 (stereo not given)
CCOC(=O)Cn1c2ccccc2n2nc(CCC(=O)O)c(=O)nc12
